Potency data for 101 molecules are collected here from PubChem BioAssay AID504834 (National Center for Advancing Translational Sciences (NCATS), 2011).

In all, about 320,000 compounds went through this assay and about 22,000 (6.9%) were called active. A call without a number means that no potency is given here. About 27% were inconclusive and are not listed. Calls follow the shape of the dose curve; as a rule, active = well fitted inhibition curve with a large enough effect; inconclusive = small, poorly fitted or top-dose-only effect, or another doubt; inactive = no such curve, though single readings can be large or run the other way. The sample as a whole holds a higher share of actives than the screen did.
Potency is read from the fitted curve at half-maximal effect.

The nature of this experiment: Primary qHTS for delayed death inhibitors of the malarial parasite plastid, 96 hour incubation. As to conditions: P. falciparum luciferase reporter growth; series mostly up to 28.7 µM. The procedure, abridged: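 Two-generation exposure (96 h) targets delayed-death phenotype. Reporter parasites carrying integrated firefly luciferase, in red cells at 2% hematocrit and 0.05% parasitemia final, kept at 37 C, 5% CO2; luminescence loss indicates inhibition.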
A general note: In qHTS, concentration-response curves come from the screen itself.
`Cc1ccc(S(=O)(=O)CC(=O)NC(C)c2ccccc2)cc1` (stereo unspecified): the Potency entry was “inactive”.

Consider `O=S(=O)(c1ccc(Br)c2ccccc12)N1CCOCC1`, for which the Potency result is “inactive”.

Consider `Cc1ccccc1N1CCN(CCCOc2ccc3c(C)cc(=O)oc3c2)CC1`, for which the Potency entry is “inactive”.

Regarding `Cc1cnc(NC(=O)c2ccc(Cl)nc2)s1`, the Potency entry is “inactive”.

With `O=C(Nc1ccccc1)N1CCN(Cc2ccccc2)CC1`, the Potency entry was “inactive”.

With `CCn1c(SCC(=O)Nc2ccc(OC)c(OC)c2)nnc1-c1c[nH]c2ccccc12`, the Potency is 11.7 µM (active).

Regarding `CCc1ccc(NC(=O)Cn2ncn3c(cc4ccccc43)c2=O)cc1`, the Potency was 1.47 µM (active).

As to `COc1ccc(-c2nc(CS(=O)CC(=O)NCc3ccccn3)c(C)o2)cc1` (stereo unspecified), the Potency is 11.7 µM (active).

As to `Cc1ccc(-c2noc(CNC(=O)c3ccoc3C)n2)cc1`, the Potency entry was “inactive”.

Take `Cc1ccc(C)c(N2CCN(C(=O)CCCn3c(=O)c4cccn4c4cccnc43)CC2)c1`: the Potency was 13.1 µM (active).

For the molecule `CCCCCc1ccc(-c2cn(Cc3ccc4ccccc4c3)nn2)cc1`, the Potency result was “inactive”.

On to `CCc1ccc(-c2nn(-c3ccccc3C)cc2C(=O)N2CCN(C3CCS(=O)(=O)C3)CC2)cc1` (stereo unspecified), for which the Potency entry is “inactive”.

Take `CC12CCC(=O)N1C(C(=O)Nc1ccc(F)c(F)c1F)CS2` (stereo unspecified): the Potency entry is “inactive”.

In the case of `N#Cc1cccc(NC(=O)CCC2CCCC2)c1`, the Potency result was “inactive”.

`Cc1ccccc1NCC(=O)N/N=C\c1ccc([N+](=O)[O-])s1`: the Potency entry was “inactive”.

`CC1CCN(C(=S)NC(=O)c2ccccc2Br)CC1`: the Potency entry was “inactive”.

For `Cc1ccnc(NS(=O)(=O)c2ccc(NC(=O)c3oc4ccc(F)cc4c3C)cc2)n1`, the Potency entry was “inactive”.

Consider `COc1ccc(S(=O)(=O)NCC(c2ccc(C)cc2)N2CCN(C)CC2)cc1OC` (stereo unspecified), for which the Potency entry was “inactive”.

In the case of `O=C(CCN1CCCO1)N1CCCC(N2CCN(c3cccc(C(F)(F)F)c3)CC2)C1` (stereo unspecified), the Potency result is “inactive”.

Consider `COC(=O)c1[nH]c2ccc(Br)cc2c1NC(=O)Oc1ccccc1`, for which the Potency entry is “inactive”.

As to `CC(C)c1ccc(/C=C2\NC(=O)NC2=O)cc1`, the Potency entry is “inactive”.

On to `CC(C)OCCCNc1ncnc2c1[nH]c1ccc(F)cc12`, for which the Potency is 0.185 µM (active).

Consider `CCC1(c2ccccc2)C(=O)NC(=O)N(C)C1=O` (stereo unspecified), for which the Potency was 15.1 µM (active).

Turning to `CCCc1cc(=O)[nH]c2nnc(SCC(=O)Nc3nnc(SCC)s3)n12`, the Potency entry was “inactive”.

Consider `CCOC(=O)C1=C(c2ccccc2)NC(=S)NC1c1ccc(Cl)cc1` (stereo unspecified), for which the Potency entry was “inactive”.

`Cc1cc(C)cc(NC(=S)NC2CC3CCCC(C2)N3Cc2cccs2)c1` (stereo unspecified): the Potency was 2.33 µM (active).

Regarding `CN(C)P(=S)(Nc1ccccc1)C(Cl)(Cl)Cl` (stereo unspecified), the Potency is 8.28 µM (active).

With `CCOC(=O)C1=C(c2ccccc2)NC(=O)NC1c1cc(OC)c(OC)cc1OC` (stereo unspecified), the Potency entry is “inactive”.

`OC(CNC1CCCCC1)c1ccccc1` (stereo unspecified): the Potency was 9.28 µM (active).

`CC(C)(C)C(=O)Nc1ccc(-c2cn3cccnc3n2)cc1`: the Potency result was “inactive”.

With `COc1ccc(CNC(=O)CSc2n[nH]c(N)n2)cc1OC`, the Potency result is “inactive”.

As to `Cc1ccc2c(=O)cc(C(=O)NCCc3ccc(S(N)(=O)=O)cc3)oc2c1C`, the Potency entry was “inactive”.

In the case of `CCc1cccc(NC(=S)N(CCN(C)C)C2CCN(C(C)C)CC2)c1`, the Potency entry is “inactive”.

Turning to `N#Cc1cccc(NC(=O)CN2CCCCCC2)c1`, the Potency entry is “inactive”.

In the case of `COc1cccc(COc2ccc(N(C)S(=O)(=O)c3ccccc3)cc2)c1`, the Potency entry was “inactive”.

As to `Fc1ccccc1C(c1nnnn1Cc1ccc2c(c1)OCO2)N1CCN(Cc2ccccc2)CC1` (stereo unspecified), the Potency was 1.85 µM (active).

As for `COc1ccc(-c2nc3cc([N+](=O)[O-])ccc3o2)cc1OC`, the Potency result was “inactive”.

As to `CCOC(=O)C1=C(CN2CCCCCC2)NC(=O)NC1c1cccc([N+](=O)[O-])c1` (stereo unspecified), the Potency entry is “inactive”.

Regarding `COc1ccc(CCNC(=O)COC(=O)C2CCCCC2)cc1`, the Potency entry is “inactive”.

On to `COC(=O)C1=C(C)NC(=O)CC1c1ccccc1OC` (stereo unspecified), for which the Potency entry is “inactive”.

In the case of `COc1ccc(C(=O)CN2C(=O)NC3(CCc4ccccc43)C2=O)c(OC)c1` (stereo unspecified), the Potency entry was “inactive”.

In the case of `CC(C)=C1SC(N2CCN(c3ccc(C)c(Cl)c3)CC2)=NC1=O`, the Potency result is “inactive”.

With `COc1ccccc1N(CC(=O)Nc1ccccc1C(=O)N1CCCC1)S(C)(=O)=O`, the Potency is 9.28 µM (active).

`CC(C)OC(=O)c1ccc(COc2ccc3ccc(=O)oc3c2)o1`: the Potency result is “inactive”.

As to `CCO[C@@H]1OC(C(=O)N2CCOCC2)=C[C@H](C)[C@H]1CCCO`, the Potency entry is “inactive”.

As to `CN1C(=O)[C@H]2[C@@H](C3CC3)N3C(=O)CN(Cc4ccccc4)C(=O)[C@@]3(C)[C@H]2C1=O`, the Potency entry is “inactive”.

Turning to `CCCn1c(C(Cc2ccccc2)NC(=O)COC)nc2ccccc21` (stereo unspecified), the Potency result was “inactive”.

On to `COc1ccc(S(=O)(=O)NCCc2cc3ccc(C)c(C)c3[nH]c2=O)cc1`, for which the Potency was 8.28 µM (active).

With `COC(=O)C1=C(c2ccc(Cl)c(C(F)(F)F)c2)C[C@@H]2CC[C@H]1N2C(=O)NC1CC1`, the Potency was 5.86 µM (active).

Take `Cn1c2c(c(=O)n(C)c1=O)C(c1cccc([N+](=O)[O-])c1)Nc1ccccc1O2` (stereo unspecified): the Potency entry is “inactive”.

For `CCC(=O)N(CCc1ccccc1)Cc1cc2cc(C)ccc2[nH]c1=O`, the Potency entry is “inactive”.

In the case of `CCN(C(=O)CSc1nnnn1-c1ccccc1OC)C1CCS(=O)(=O)C1` (stereo unspecified), the Potency entry was “inactive”.

Turning to `COc1ccc(CCNC(=O)CS(=O)(=O)Cc2nc(-c3ccc(C)cc3)oc2C)cc1OC`, the Potency result was “inactive”.

On to `CC(=O)Oc1ccc2c(=O)oc(-c3ccc([N+](=O)[O-])cc3)nc2c1`, for which the Potency is 2.33 µM (active).

In the case of `O=C(NC(=S)Nc1ccc(Cl)cc1Cl)C1CC1`, the Potency entry is “inactive”.

For the molecule `COc1ccc(C(=O)NNS(=O)(=O)c2ccc(C)cc2)cc1`, the Potency entry was “inactive”.

Regarding `Cc1ccc(N(C(=O)CC2NC(=O)NC2=O)C2(C(=O)NC3CCCC3)CCCCC2)cc1` (stereo unspecified), the Potency result is “inactive”.

For the molecule `COc1ccccc1OCCCC(=O)Nc1ccc2c(c1)OCCO2`, the Potency result is “inactive”.

On to `CCN(CC)C(=O)N1CCN(C(=O)c2ccc(C)cn2)CC1`, for which the Potency was 11.7 µM (active).

With `Cc1ccc(Cl)c(OCC(=O)NN2CCN(C)CC2)c1`, the Potency entry was “inactive”.

As to `Cc1ccccc1-n1c(SCC(=O)NCc2cccs2)nnc1-c1ccncc1`, the Potency entry is “inactive”.

Regarding `CC1CCCCC1NC(=O)c1cc(=O)[nH]c2ccccc12` (stereo unspecified), the Potency entry was “inactive”.

As for `COc1ccc(Nc2nnc(C)c3ccccc23)cc1`, the Potency entry is “inactive”.

Regarding `O=C1NC(c2cccc(Cl)c2)Nc2ccccc21` (stereo unspecified), the Potency result is “inactive”.

For `CC1CCCCC12NC(=O)N(CC(=O)Nc1ccc(S(=O)(=O)Nc3ncccn3)cc1)C2=O` (stereo unspecified), the Potency entry was “inactive”.

In the case of `CCN(C(=O)CN1C(=O)/C(=C/c2ccc(F)cc2)SC1=S)C1CCS(=O)(=O)C1` (stereo unspecified), the Potency was 11.7 µM (active).

As to `COc1cc(CC(=O)N2CCC(n3nccc3NC(=O)C3CC3)CC2)cc(OC)c1OC`, the Potency entry is “inactive”.

Turning to `COc1ccccc1OC(C)C(=O)Nc1ccc(S(=O)(=O)Nc2nccs2)cc1` (stereo unspecified), the Potency result was “inactive”.

As for `O=C(CN1CCC(O)(c2cccc(C(F)(F)F)c2)CC1)NCCc1ccccc1`, the Potency entry was “inactive”.

Regarding `Cn1cnc([N+](=O)[O-])c1Nc1ccccc1O`, the Potency entry was “inactive”.

Regarding `CN(CC(=O)O)S(=O)(=O)c1ccc2oc3ccccc3c2c1`, the Potency result is “inactive”.

For `CCOc1ccc(Cn2nnc(C(=O)NCc3ccccc3)c2N)cc1`, the Potency result is “inactive”.

For the molecule `COc1ccccc1NC(=O)Nc1nc(CC(=O)Nc2ccccc2F)cs1`, the Potency result was “inactive”.

`CCc1ccc(C(=O)NN=C2CCCCCC2)s1`: the Potency result was “inactive”.

In the case of `COc1ccc(CCNC(=O)CSc2nc(-c3ccc(OC)c(OC)c3)ccc2C#N)cc1`, the Potency is 10.4 µM (active).

For `Cc1ccc(-n2cnc3ncnc(-c4ccccc4)c32)cc1`, the Potency result is “inactive”.

As for `FC(F)(F)c1cccc(Cc2noc(CN3CCC(N4CCCCC4)CC3)n2)c1`, the Potency entry was “inactive”.

For the molecule `Cc1ccc(/C=N/NC(=O)CN2CCN(Cc3ccccc3)CC2)s1`, the Potency entry was “inactive”.

In the case of `O=S(=O)(c1ccc(Cl)s1)N1CCC2(CC1)OCCO2`, the Potency result was “inactive”.

For `CC1=CC(C)(C)NC(=S)N1NC(=O)c1ccccc1Cl`, the Potency entry was “inactive”.

Take `COc1cccc(/C=C/C(=O)OCC(=O)N2CCCc3ccccc32)c1`: the Potency result was “inactive”.

As to `CCc1cccc(CC)c1NC(=S)NCc1ccc2[nH]c(C)cc2c1`, the Potency was 2.62 µM (active).

As for `Cc1ccc(-n2c(SCC(=O)NCc3ccc4c(c3)OCO4)nnc2-c2cccnc2)c(C)c1`, the Potency is 9.28 µM (active).

Consider `CCc1ccccc1NC(=O)c1cccs1`, for which the Potency entry is “inactive”.

Take `CC(Oc1ccc(F)cc1)C(=O)Nc1cc(S(=O)(=O)N2CCOCC2)ccc1N1CCN(C)CC1` (stereo unspecified): the Potency entry is “inactive”.

On to `CC(C)C(NC(=O)C1CCC(C(C)(C)C)CC1)C(=O)NCCCN1CCCCC1` (stereo unspecified), for which the Potency is 13.1 µM (active).

For the molecule `C=CCOc1ccc(/C=C/C(=O)OCC(=O)NC2CCCCCC2)cc1`, the Potency entry is “inactive”.

As for `O=C(COC(=O)c1ccccc1F)Nc1cc(S(=O)(=O)N2CCOCC2)ccc1N1CCCC1`, the Potency entry is “inactive”.

Consider `CC(C)(C)[Si](OCC[C@@H]1C[C@@]1(C)[C@@H](NP(=O)(c1ccccc1)c1ccccc1)c1ccccc1)(c1ccccc1)c1ccccc1`, for which the Potency was 2.33 µM (active).

For `CCN(CC)S(=O)(=O)c1ccc(N2CCOCC2)c(NC(=O)C2COc3ccccc3O2)c1` (stereo unspecified), the Potency entry was “inactive”.

With `O=C(Nc1ccccn1)C1CCN(S(=O)(=O)c2ccc3c(c2)OCCO3)CC1`, the Potency entry is “inactive”.

Turning to `Cc1ccc(C(=O)COC(=O)CCN2C(=O)C3C4CCC(C4)C3C2=O)cc1C` (stereo unspecified), the Potency entry was “inactive”.

On to `COc1cc(C2NC(=O)NC(c3ccccc3)=C2C(C)=O)c(Br)cc1OCC(N)=O` (stereo unspecified), for which the Potency entry is “inactive”.

In the case of `Cc1ccc2c(c1)N(CC(=O)NCC1CCCO1)C(=O)CO2` (stereo unspecified), the Potency was 7.38 µM (active).

`CN(C)C(=O)Cn1c(=O)n(S(=O)(=O)c2ccccc2)c2ccccc21`: the Potency entry is “inactive”.

As for `CCN(CC)S(=O)(=O)c1cc(C(=O)Nc2cc(S(=O)(=O)N3CCOCC3)ccc2N2CCCC2)ccc1F`, the Potency was 2.62 µM (active).

Take `CCO[C@H]1OC(C(=O)O)=C[C@@H](C2CCCCC2)[C@@H]1CCCO`: the Potency result was “inactive”.

For the molecule `O=C(Cc1cccs1)Nc1ccc([N+](=O)[O-])cc1`, the Potency entry is “inactive”.

For the molecule `CCN1CCN(C(=O)Cn2nc(C)n3c(cc4c(OC)cccc43)c2=O)CC1`, the Potency result was “inactive”.

With `COc1ccc(CCNC(=O)CCn2c(=O)oc3ccccc32)cc1OC`, the Potency entry is “inactive”.

Take `COc1ccc(CCNC(=O)CSc2nnc(-c3cccc(F)c3)o2)cc1OC`: the Potency result is “inactive”.
